# From PubChem BioAssay
# The source made the active and inactive calls.
# Columns and labels:
# [1] = test system: Plasmodium falciparum Sir2 (PF13_0152, Sir2A); test: pfSir2 binders on small-molecule microarrays, primary screen, biochemical, small-molecule microarray, 635 nm fluorescence (AID 1098); details: small-molecule microarray binding, fluorescence 635 nm; higher = more signal;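 also: score merges spot fluorescence intensity with its signal-to-noise ratio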
# [2] = small-molecule microarray binders of probe aDKK1, primary screen, biochemical, biotinylated probe, 635/667 nm fluorescence (AID 1099); details: higher = more signal;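 also: score merges 667nm spot fluorescence with signal to noise across triplicate slides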
# [3] = small-molecule microarray binders of probe aCHRDL2, primary screen, biochemical, biotinylated probe, 635/667 nm fluorescence (AID 1100); details: higher = more signal
# [4] = splicing luciferase reporter signal modulators, primary screen, spliceosome inhibition project, cell-based, HEK293, splice +/- reporter (AID 1101); details: luminescence, 24 h, higher = more signal, called active from +8 up or from −8 down;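 also: HEK293 cells carrying a splicing-competent luciferase reporter gene; test concentration not given here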
# [5] = target: Fibroblast growth factor 10 (Homo sapiens) (UniProt O15520); test: FGF10 binders on small-molecule microarrays, primary screen, biochemical, small-molecule microarray, 635 nm fluorescence (AID 1102); details: FGF10 binding, fluorescence 635 nm, higher = more signal
# Sequence of Fibroblast growth factor 10 (Homo sapiens) (O15520 whole entry, looked up): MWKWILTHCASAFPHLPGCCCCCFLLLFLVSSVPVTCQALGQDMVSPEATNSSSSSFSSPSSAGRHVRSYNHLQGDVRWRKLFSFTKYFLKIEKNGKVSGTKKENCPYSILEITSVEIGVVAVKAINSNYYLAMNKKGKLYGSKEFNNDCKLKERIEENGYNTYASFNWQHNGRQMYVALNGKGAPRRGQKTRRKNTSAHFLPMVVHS
# [6] = test system: glycogen synthase kinase-3 (GSK3A per assay name; protocol says GSK3B); test: GSK3 binders on small-molecule microarrays, primary screen, biochemical, small-molecule microarray, 635 nm fluorescence, GSK3A (AID 1103); details: small-molecule microarray binding, fluorescence 635 nm; higher = more signal; also: the record names both GSK3A and GSK3B
# [7] = target: Epidermal growth factor receptor (Homo sapiens) (UniProt P00533); test: EGFR binders on small-molecule microarrays, primary screen, biochemical, small-molecule microarray, 635 nm fluorescence (AID 1104); details: EGFR binding, higher = more signal;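 also: score merges 667 nm emission intensity with spot signal to noise over triplicate slides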
# Sequence of Epidermal growth factor receptor (Homo sapiens) (P00533 whole entry, looked up): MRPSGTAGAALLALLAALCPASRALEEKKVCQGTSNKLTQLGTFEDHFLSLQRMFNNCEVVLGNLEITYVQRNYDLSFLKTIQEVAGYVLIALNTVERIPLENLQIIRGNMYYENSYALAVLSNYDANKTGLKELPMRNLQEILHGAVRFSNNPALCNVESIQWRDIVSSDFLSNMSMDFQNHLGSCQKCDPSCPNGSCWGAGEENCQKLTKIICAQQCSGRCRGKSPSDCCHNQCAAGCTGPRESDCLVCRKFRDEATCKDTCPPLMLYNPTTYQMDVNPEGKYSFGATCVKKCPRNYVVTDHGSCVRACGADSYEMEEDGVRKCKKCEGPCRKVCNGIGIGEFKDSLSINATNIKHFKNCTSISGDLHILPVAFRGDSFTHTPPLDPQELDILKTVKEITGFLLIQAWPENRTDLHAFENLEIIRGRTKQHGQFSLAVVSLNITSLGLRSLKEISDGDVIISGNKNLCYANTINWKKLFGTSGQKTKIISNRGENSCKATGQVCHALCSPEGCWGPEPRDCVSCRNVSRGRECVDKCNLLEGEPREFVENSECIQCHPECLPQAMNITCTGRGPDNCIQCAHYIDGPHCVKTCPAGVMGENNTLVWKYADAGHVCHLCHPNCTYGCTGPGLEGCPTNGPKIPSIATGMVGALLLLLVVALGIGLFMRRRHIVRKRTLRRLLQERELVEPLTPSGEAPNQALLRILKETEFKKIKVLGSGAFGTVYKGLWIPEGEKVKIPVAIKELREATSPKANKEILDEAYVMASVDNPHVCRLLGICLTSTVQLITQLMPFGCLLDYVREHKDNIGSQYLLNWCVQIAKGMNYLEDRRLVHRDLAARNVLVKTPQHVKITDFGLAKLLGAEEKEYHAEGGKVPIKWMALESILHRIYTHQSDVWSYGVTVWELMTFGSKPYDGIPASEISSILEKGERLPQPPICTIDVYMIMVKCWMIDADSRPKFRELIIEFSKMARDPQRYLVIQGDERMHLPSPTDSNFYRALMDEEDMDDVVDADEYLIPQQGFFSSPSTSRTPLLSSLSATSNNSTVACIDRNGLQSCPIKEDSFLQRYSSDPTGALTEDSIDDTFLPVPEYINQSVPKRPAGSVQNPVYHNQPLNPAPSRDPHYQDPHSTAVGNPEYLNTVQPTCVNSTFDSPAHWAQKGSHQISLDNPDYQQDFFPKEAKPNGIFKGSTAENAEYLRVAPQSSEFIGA
# [8] = target: Follistatin-related protein 3 (Homo sapiens) (UniProt O95633); test: FSTL3 binders on small-molecule microarrays, primary screen, biochemical, small-molecule microarray, 635 nm fluorescence (AID 1105); details: FSTL3 binding, higher = more signal;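 also: score merges emission near 667 nm and signal to noise per printed spot across three slides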
# Sequence of Follistatin-related protein 3 (Homo sapiens) (O95633 whole entry, looked up): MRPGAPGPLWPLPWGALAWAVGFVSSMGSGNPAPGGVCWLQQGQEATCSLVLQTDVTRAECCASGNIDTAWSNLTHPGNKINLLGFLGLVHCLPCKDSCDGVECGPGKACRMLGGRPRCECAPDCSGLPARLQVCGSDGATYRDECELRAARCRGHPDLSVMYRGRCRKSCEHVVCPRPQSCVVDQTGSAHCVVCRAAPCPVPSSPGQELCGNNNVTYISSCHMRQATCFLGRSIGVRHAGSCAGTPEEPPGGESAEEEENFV
# [9] = target: Dickkopf-related protein 1 (Homo sapiens) (UniProt O94907); test: DKK1 binders on small-molecule microarrays, primary screen, biochemical, small-molecule microarray, 635 nm fluorescence scan (AID 1106); details: DKK1 binding, higher = more signal;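 also: score merges emission near 667 nm with signal to noise over three replicate slides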
# Sequence of Dickkopf-related protein 1 (Homo sapiens) (O94907 whole entry, looked up): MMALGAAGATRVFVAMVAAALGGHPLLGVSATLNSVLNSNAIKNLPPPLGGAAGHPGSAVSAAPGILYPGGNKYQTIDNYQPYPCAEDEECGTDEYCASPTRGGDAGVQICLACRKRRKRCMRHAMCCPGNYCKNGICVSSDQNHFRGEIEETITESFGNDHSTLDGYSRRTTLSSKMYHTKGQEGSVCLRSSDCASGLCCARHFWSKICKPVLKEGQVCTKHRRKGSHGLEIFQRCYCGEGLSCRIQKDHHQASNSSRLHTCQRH
# [10] = test system: Inhibin beta A chain (activin A); test: INHBA (activin A) binders on microarrays, primary screen, biochemical, small-molecule microarray, 635 nm fluorescence scan (AID 1107); details: small-molecule microarray binding, higher = more signal;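 also: mouse activin A protein probed at 4.33 µg/mL on printed slides; score merges bound-protein fluorescence near 667 nm with spot signal-to-noise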
# [11] = test system: Human papillomavirus type 1a protein E7 (residues 44-93); test: HPV1a E7 fragment binders on microarrays, primary screen, biochemical, small-molecule microarray, residues 44-93, 635 nm fluorescence (AID 1108); details: small-molecule microarray binding, fluorescence 635 nm; higher = more signal;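 also: E7 fragment applied at 1 µg/mL in TBST for 1 h at 4 C; score combines spot fluorescence with its signal to noise ratio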
# [12] = modulators of HCV replicon luciferase signal, primary screen, HCV replication inhibitor project, Huh7 cells, luciferase reporter (AID 1109); details: 48 h, higher = more signal;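 also: huh7 hepatoma cells harbouring a luciferase neomycin HCV replicon reporter; luciferase luminescence as measure of HCV replicon replication; test concentration not given here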
# [13] = target: Left-right determination factor 2 (Homo sapiens) (UniProt O00292); test: LEFTY2 binders on small-molecule microarrays, primary screen, biochemical, small-molecule microarray, 635 nm fluorescence scan (AID 1110); details: LEFTY2 binding, higher = more signal
# Sequence of Left-right determination factor 2 (Homo sapiens) (O00292 whole entry, looked up): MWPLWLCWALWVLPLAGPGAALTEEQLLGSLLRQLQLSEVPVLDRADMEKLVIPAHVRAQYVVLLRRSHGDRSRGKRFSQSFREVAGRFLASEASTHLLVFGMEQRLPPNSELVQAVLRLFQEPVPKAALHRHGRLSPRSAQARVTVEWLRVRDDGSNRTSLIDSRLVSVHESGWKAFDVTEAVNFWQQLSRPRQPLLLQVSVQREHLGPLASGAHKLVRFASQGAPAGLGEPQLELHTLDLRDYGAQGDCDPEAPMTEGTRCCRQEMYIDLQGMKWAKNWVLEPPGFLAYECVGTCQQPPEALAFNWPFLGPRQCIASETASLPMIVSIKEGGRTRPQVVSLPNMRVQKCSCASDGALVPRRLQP
# [14] = target: Calmodulin-1 (Homo sapiens) (UniProt P0DP23); test: CALM1 binders on microarrays, EGTA buffer, profiling panel, biochemical, small-molecule microarray, Cy5-labelled CALM1 (AID 1111); details: Cy5-CALM1 binding fluorescence, higher = more signal;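 also: labelled calmodulin applied in Tris saline Tween buffer holding calcium plus EGTA and DTT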
# [15] = target: Calmodulin-1 (Homo sapiens) (UniProt P0DP23); test: calcium-bound CALM1 binders on microarrays, profiling panel, artefact control for SMM control-protein annotation, biochemical, small-molecule microarray, Cy5-labelled CALM1, plus calcium (AID 1112); details: Cy5-CALM1 binding fluorescence, higher = more signal;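 also: score merges spot fluorescence with signal to noise from triplicate slides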
# [16] = small-molecule microarray binders of probe aWnt5a, primary screen, biochemical, biotinylated probe, 635/667 nm fluorescence (AID 1113); details: higher = more signal;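 also: score merges 667 nm fluorescence intensity with signal-to-noise per printed feature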
# [17] = small-molecule microarray binders of probe aShh, primary screen, biochemical, biotinylated probe, 635/667 nm fluorescence (AID 1114); details: higher = more signal;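 also: probe is biotin-labelled aShh protein from a stem cell growth factor screen; measures binding of labelled protein to compounds printed on the slide; score merges feature fluorescence at 667 nm with signal-to-noise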
# [18] = small-molecule microarray binders of probe aNog, primary screen, biochemical, biotinylated probe, 635/667 nm fluorescence (AID 1115); details: higher = more signal;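 also: probe is biotinylated aNog protein used at 0.15 µg/mL for 1 h at 4 C; z-score combines 667 nm fluorescence of each spot with its signal to noise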
# [19] = target: Torsin-1A-interacting protein 1 (Homo sapiens) (UniProt Q5JTV8); test: LAP1 binders from COS7 cell lysate, primary screen, small-molecule microarray, 635/667 nm fluorescence (AID 1116); details: COS7-hLAP1 lysate binding, 635 nm fluorescence, higher = more signal
# Sequence of Torsin-1A-interacting protein 1 (Homo sapiens) (Q5JTV8 whole entry, looked up): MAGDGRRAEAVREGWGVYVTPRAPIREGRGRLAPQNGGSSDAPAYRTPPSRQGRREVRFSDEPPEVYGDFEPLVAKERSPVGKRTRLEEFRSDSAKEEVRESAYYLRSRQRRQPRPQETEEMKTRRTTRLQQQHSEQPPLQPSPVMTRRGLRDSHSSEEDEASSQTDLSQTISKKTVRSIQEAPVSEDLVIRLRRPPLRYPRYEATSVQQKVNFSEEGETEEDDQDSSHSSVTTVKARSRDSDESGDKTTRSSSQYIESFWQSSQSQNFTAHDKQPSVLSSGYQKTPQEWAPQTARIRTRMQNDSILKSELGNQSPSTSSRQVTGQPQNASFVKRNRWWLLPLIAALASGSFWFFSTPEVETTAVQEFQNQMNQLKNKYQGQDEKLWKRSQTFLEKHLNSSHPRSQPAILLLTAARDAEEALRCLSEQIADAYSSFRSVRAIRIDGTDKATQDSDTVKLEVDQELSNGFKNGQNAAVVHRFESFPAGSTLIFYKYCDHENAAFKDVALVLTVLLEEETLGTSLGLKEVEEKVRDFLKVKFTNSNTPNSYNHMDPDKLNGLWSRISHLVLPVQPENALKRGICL
# [20] = target: Alpha-bungarotoxin (Bungarus multicinctus) (UniProt P60615); test: alpha-bungarotoxin binders on microarray, profiling panel, artefact control for SMM control protein annotation, biochemical, small-molecule microarray, Alexa647 label, 635/667 nm fluorescence (AID 1117); details: alpha-BTX-A647 binding fluorescence, higher = more signal
# Sequence of Alpha-bungarotoxin (Bungarus multicinctus) (P60615 whole entry, looked up): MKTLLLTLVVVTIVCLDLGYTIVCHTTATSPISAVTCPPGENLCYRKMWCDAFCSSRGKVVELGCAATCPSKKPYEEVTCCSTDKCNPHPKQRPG
SMILES,composite z-score [1],composite z-score [2],composite z-score [3],z-score [4],composite z-score [5],composite z-score [6],composite z-score [7],composite z-score [8],composite z-score [9],composite z-score [10],composite z-score [11],z-score [12],composite z-score [13],composite z-score [14],composite z-score [15],composite z-score [16],composite z-score [17],composite z-score [18],composite z-score [19],composite z-score [20]
CC(C)(C)OC(=O)CC[C@]1(C(=O)NCCN2CCOCC2)COC(c2ccc(OCCCO)cc2)=N1,0.706,0.0968,0.465,-0.686 (inactive),1.42,0.743,-0.422,0.683,-0.105,0.295,1.42,-0.464,0.051,0.762,-0.23,0.0559,-0.0066,0.951,1.27,0.791
CCCCN1CC=CC23O[C@@H]4/C=C\CCCOC(=O)C4[C@H]2C(=O)N(CCCO)[C@@H]3C1=O (stereo not given in full),0.992,-0.222,0.421,0.187 (inactive),-1.11,-0.224,-0.992,-0.946,-0.984,-0.27,0.498,-0.381,-1.08,-0.692,-0.298,-0.124,-0.0211,0.13,2.1,-0.803
CCCCC(=C=CC[C@H](O)c1cccc(OCCO)c1)C[C@H](O)c1ccccn1,0.827,-0.218,-0.302,-2.17 (inactive),0.453,-0.364,0.0715,0.0048,0.296,0.434,-0.146,-1.05,0.258,0.481,-0.784,-0.0239,-0.13,-0.23,0.0971,-0.0891
COCC(=C=CC[C@H](O)c1cccc(OCCO)c1)CCO,0.34,-0.0405,-0.101,0.105 (inactive),0.569,-0.218,-0.0436,0.688,0.0241,0.177,1.02,-0.119,0.0075,-0.488,-0.487,-0.127,-0.156,0.0395,-0.0815,-0.113
OCC1C=C(/C=C/c2ccccc2)CN1Cc1ccccc1Br (stereo not given),1.1,0.296,-0.241,0.103 (inactive),1.18,0.86,0.357,1.37,1.12,0.692,-0.119,-1.92,1.14,0.776,-0.265,0.0375,-0.0553,-0.266,0.289,1.12
CCCCN1CC=CC23O[C@@H]4C=CCCOC(=O)C4[C@H]2C(=O)N(CCCCCO)[C@@H]3C1=O (stereo not given in full),1.2,-0.359,0.413,-0.268 (inactive),-1.1,-0.649,-0.95,-1.15,-0.787,0.26,-0.977,-0.698,-0.646,-0.107,-0.589,-0.208,-0.138,-0.033,-0.865,0.0086
COc1ccccc1CN1C(=O)c2ccccc2[C@@H](C(=O)NCc2ccccc2)[C@@H]1c1ccc(CO)cc1,1.48,-0.262,0.617,-0.263 (inactive),-0.144,0.883,-0.154,-0.113,-0.258,-0.134,0.841,-1.01,0.0458,-0.473,-0.181,-0.124,-0.374,-0.416,0.404,1.78
CC(C)CNC(=O)[C@@]1(Cc2ccccc2I)c2ccccc2C(=O)N(Cc2ccccc2C(F)(F)F)[C@H]1c1ccc(CO)cc1,-0.164,0.104,0.836,0.368 (inactive),0.122,-0.95,-1.17,-0.978,-0.822,0.598,0.476,-0.908,-1.3,-0.512,-0.157,-0.176,1.98,0.978,0.146,-0.124
COCCCNC(=O)[C@@]1(Cc2ccccc2CN=[N+]=[N-])N=C(c2ccc(OCCCO)cc2)O[C@H]1c1ccccc1CN=[N+]=[N-],1.25,0.616,1.09,-1.51 (inactive),1.43,0.186,-0.334,0.299,-0.629,0.849,1.37,-3.39,-0.443,1.36,0.875,0.173,0.311,-0.69,0.852,1.84
COC(=O)[C@@]1(Cc2ccc(F)cc2)[C@H]2c3cc(C(=O)N(C)C)n(Cc4cc(C)n(C)n4)c3C[C@H]2CN1C(=O)c1ccccc1,1.16,1.2,1.19,-1.99 (inactive),1.17,0.716,-0.0733,0.386,0.0455,0.609,0.923,0.107,-0.476,2.43,0.669,0.418,-0.0324,1.82,2.58,0.42
CO[C@H]1O[C@H](CO)[C@@H](OC(=O)Nc2ccccc2)[C@@H]2OC(=O)[C@@H](Cc3ccc4ccccc4c3)C/C=C/C[C@H](Cc3ccc4ccccc4c3)C(=O)O[C@@H]12,1.08,0.134,0.402,-0.916 (inactive),1.08,0.899,0.204,0.531,-0.112,0.962,0.601,-2.92,0.0985,0.697,-0.56,-0.006,-0.237,1.3,1.72,0.322
